Where a name gives a salt, the structure may show the parent alone.
How the values were obtained:
Test in all cases: Euclidean distance of Cell Painting phenotypic profile (signed KS, 77 features) to DMSO centroid (dimensionless distance); 5 or 10 uM (library dependent); higher = stronger phenotypic change vs DMSO (phenoactivity)
Settings in all cases: 48 h
786-O = test system: 786-O
In short: (§1)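 Five cancer lines, together with a healthy fibroblast line, received library compounds for 48 h at a library-dependent 10 or 5 uM and 0.1% DMSO final. Harmony then derived 77 features from confocal 20X images (9 fields/well) of the stained cells, scoring each as a signed Kolmogorov-Smirnov statistic against same-plate vehicle wells. After plate-position correction, correlation weighting and replicate averaging at the top dose, phenoactivity was taken as each profile's Euclidean distance to the median vehicle profile.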

A549 = test system: A549
In short: as §1

DU145 = test system: DU145
In short: as §1

FB = test system: FB
In short: as §1

HEPG2 = test system: HEPG2
In short: as §1

OVCAR4 = test system: OVCAR4
In short: as §1

SMILES | Euclidean distance (786-O) | Euclidean distance (A549) | Euclidean distance (DU145) | Euclidean distance (FB) | Euclidean distance (HEPG2) | Euclidean distance (OVCAR4)
COc1ccc2[nH]c([S@@+]([O-])Cc3ncc(C)c(OC)c3C)nc2c1 [Esomeprazole Sodium] | 1.75 | 1.36 | 1.05 | 0.915 | 1.26 | 1.34
NS(=O)(=O)c1ccccc1 [Benzenesulfonamide] | 1.16 | 0.87 | 1.05 | 1.27 | 0.909 | 0.962
Cc1cccc(-c2nn3c(c2-c2ccnc4ccc(C(N)=O)cc24)CCC3)n1 | 1.39 | 1.06 | 0.926 | 1.47 | 1.04 | 1.18
COc1ccc(-c2ccc3c(N4CCOCC4)nc(N4C[C@@H](C)O[C@@H](C)C4)nc3n2)cc1CO | 1.93 | 2.15 | 1.96 | 3.61 | 2 | 2.43
NC(=O)c1ncn([C@@H]2O[C@H](CO)[C@@H](O)[C@H]2O)n1 [Ribavirin] | 0.706 | 0.843 | 0.599 | 0.808 | 0.875 | 0.963
CCC1(c2c[nH]cn2)Cc2ccccc2C1 [Atipamezole] | 0.467 | 0.642 | 0.626 | 0.848 | 0.484 | 0.675
CN1CCN(C2CCN(C(=O)Nc3cc(Oc4ccc(NC(=O)C5(C(=O)Nc6ccc(F)cc6)CC5)c(F)c4)ccn3)CC2)CC1 [Golvatinib (E7050)] | 1.08 | 1.47 | 1.32 | 3.36 | 3.28 | 1.45
CC12CCC(CC1=O)C2(C)C (stereo not drawn) [Camphor] | 0.669 | 0.742 | 0.875 | 0.818 | 0.352 | 1.67
CC(C)(c1ccc(O)cc1)c1ccc(O)cc1 [Bisphenol A] | 0.955 | 1.21 | 0.773 | 0.78 | 0.694 | 0.934
CO[C@H]1O[C@@H]2O[C@@]3(C)CC[C@H]4[C@H](C)CC[C@@H]([C@H]1C)[C@@]24OO3 [Artemether] | 1.43 | 1.11 | 0.712 | 1.28 | 0.672 | 1.26
CN(C)c1ccc2c(c1)Sc1cc(N(C)C)ccc1N2 [TRx0237 (LMTX) mesylate] | 2.79 | 3.35 | 2.69 | 3.38 | 2.95 | 2.88
CC/C(=C(\c1ccc(O)cc1)c1ccc(OCCNC)cc1)c1ccccc1 [Endoxifen HCl] | 4.21 | 3.39 | 2.59 | 3.3 | 4.86 | 3.32
CN(C)c1cc(NC(=O)CNC(C)(C)C)c(O)c2c1C[C@H]1C[C@H]3[C@H](N(C)C)C(O)=C(C(N)=O)C(=O)[C@@]3(O)C(O)=C1C2=O [Tigecycline] | 1.81 | 0.996 | 1.03 | 1.6 | 1.09 | 1.18
O=C(O)/C=C/c1ccc(O)c(O)c1 [Caffeic Acid] | 0.946 | 0.603 | 1.61 | 0.961 | 0.639 | 1.23
Cn1c(=O)c2c(ncn2CC2OCCO2)n(C)c1=O [Doxofylline] | 1.15 | 0.81 | 0.772 | 0.965 | 0.408 | 1.15
CC(C)N(CCCNC(=O)Nc1ccc(C(C)(C)C)cc1)C[C@H]1O[C@@H](n2ccc3c(N)ncnc32)[C@H](O)[C@@H]1O | 1.04 | 0.769 | 0.92 | 1.18 | 0.5 | 0.755
CC1=Nc2ccc(Cl)cc2S(=O)(=O)N1 [Diazoxide] | 1.25 | 0.782 | 1.19 | 1.21 | 1.01 | 1.25
NC(=O)c1cc[n+](CC2=C(C(=O)O)N3C(=O)[C@@H](NC(=O)[C@@H](c4ccccc4)S(=O)(=O)[O-])[C@H]3SC2)cc1 [Cefsulodin sodium] | 1.11 | 0.966 | 1.58 | 1.06 | 0.633 | 1.15
COC(=O)[C@@H]1[C@H]2C[C@H]3c4[nH]c5ccccc5c4CCN3C[C@@H]2CC[C@@H]1O [Yohimbine HCl] | 1.79 | 0.764 | 0.901 | 0.844 | 0.549 | 0.758
O=C1NC(=O)/C(=C/c2ccc(-c3ccc(F)cc3O)o2)S1 | 1.18 | 0.855 | 1.25 | 1.02 | 0.814 | 0.97
COc1ccc2c(O[C@@H]3C[C@H]4C(=O)N[C@]5(C(=O)NS(=O)(=O)C6CC6)C[C@H]5/C=C\CCCCN(C)C(=O)[C@@H]4C3)cc(-c3nc(C(C)C)cs3)nc2c1C [Simeprevir] | 1.38 | 2.3 | 1.29 | 0.939 | 0.799 | 1.23
O=NN(CCCl)C(=O)NC1CCCCC1 [Lomustine] | 0.894 | 0.833 | 0.869 | 1.05 | 0.457 | 1
CC(C)=CCOc1ccc(/C=C/C(=O)c2ccc(OCC=C(C)C)cc2OCC(=O)O)cc1 [Sofalcone] | 1.25 | 1.09 | 0.847 | 1.01 | 0.922 | 1.08

Reference: the supplement of paper PMC10127200
